# DT40 TDP1 no CPT = qHTS for Inhibitors of human tyrosyl-DNA phosphodiesterase 1 (TDP1): qHTS in cells in absence of CPT. Potency, µM (doses to about 46.2 µM), inactives show at the highest dose activity change, negative = growth inhibition, usual class: inhibitors. 420,000 tested, 15% active. AID 686978, 2013. DT40 Tdp1-/- hTDP1 cells, no CPT, ATP luminescence, 48 h; note: % is set by controls: 0 for no effect and ±100 for the full control effect; nearly all actives have a fitted effect of over 55% in size
#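 Compound effects on proliferation are scored in DT40 Tdp1-/-;hTDP1 cells in the absence of CPT. ATP levels (CellTiter-Glo luminescence) are recorded after a ≥48 hr, 37 °C incubation.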
# ClpP mod = qHTS Assay for Activators of ClpP; 340,000 tested, 1.9% active; Potency, µM (highest dose often 57.5 µM), for the others: at the top dose activity change, negative = active; purified B. subtilis ClpP, FRET peptide cleavage, 20 min; active = well fitted falling curve with a large enough effect; inconclusive = small, poorly fitted or top-dose-only effect; inactive = no such curve, though single readings can be large or run the other way; note: the source files actives as falling curves though it sought activators and does not explain the sign; nearly all actives have a fitted effect of over 65% in size
# Target sequence (P80244 whole entry, looked up): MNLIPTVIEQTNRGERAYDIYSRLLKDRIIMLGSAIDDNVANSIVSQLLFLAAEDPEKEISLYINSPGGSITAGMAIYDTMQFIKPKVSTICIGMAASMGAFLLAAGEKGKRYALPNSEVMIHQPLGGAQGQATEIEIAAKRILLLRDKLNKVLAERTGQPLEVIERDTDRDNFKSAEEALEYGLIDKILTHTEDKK
#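 ClpP 10 microg/mL final, pH 8 Tris/KCl buffer with BSA, glycerol, Tween-20; compound pinned in; FRET-FV substrate; RT 20 min; Ex320/Em430; ΔFRET vs ADEP 5.8 microM, DMSO, no enzyme.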
# TDP1 block = qHTS Assay for Inhibitors of Tyrosyl-DNA Phosphodiesterase (TDP1); Tyrosyl-DNA phosphodiesterase 1 (Homo sapiens), Q9NUW8; recombinant TDP1, AlphaScreen DNA substrate cleavage; Potency, µM (top dose mostly 130 µM), without a hit: at the highest dose activity change, negative = inhibition, most hits filed as inhibitors; 350,000 tested, 0.28% active; AID 485290, 2010; note: % is set by controls: 0 for no effect and ±100 for the full control effect; nearly all actives have a fitted effect of over 40% in size
#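 Compounds were preincubated with Tdp1 (1 nM final) for 15 min at room temperature before substrate (15 nM final) started a 5 min reaction; beads (10 ug/ml final) were then added for 10 min before AlphaScreen detection.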
# DT40 TDP1 CPT = qHTS for Inhibitors of human tyrosyl-DNA phosphodiesterase 1 (TDP1): qHTS in cells in presence of CPT | chicken DT40 Tdp1-/-;hTDP1 cells + 20 nM CPT, ATP luminescence, 48 h | Potency, µM (series often up to 46.2 µM), for the others: at the top dose activity change, negative = growth inhibition, hits mostly inhibitors | 420,000 tested, 12% active; note: % is set by controls: 0 for no effect and ±100 for the full control effect; nearly all actives have a fitted effect of over 55% in size
#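 Cell growth measured by CellTiter-Glo luminescence after a minimum 48 h, 37 C compound exposure with 20 nM CPT in Tdp1-knockout DT40 cells stably expressing hTDP1, seeded 400/well; qHTS titration format.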
# The depositor's hits bear a star; ? = inconclusive; . = no result given; [ ] = remark or other dose. Shown are actives, neighbours in structure and some others; about 17% of the full set was active somewhere. Unless noted, calls come from the whole dose curve; as a rule, active = well fitted curve in the direction sought with a large enough effect; inconclusive = small, poorly fitted or top-dose-only effect, or another doubt; inactive = no such curve, though single readings can be large; an effect the other way counts as inactive or inconclusive. Potency is the fitted concentration of half-maximal effect.
SMILES,DT40 TDP1 no CPT,ClpP mod,TDP1 block,DT40 TDP1 CPT
CCO[C@H]1[C@H](NC(=O)c2cccnc2)c2ccccc2C12CCN(C(=O)c1cc(C)n(C)n1)CC2,-10%,.,.,-8%[9.04 µM]
CC(C)c1ccc(NC(=O)C2CCCN(S(=O)(=O)c3ccc4[nH]c(=O)oc4c3)C2)cc1 (stereo not given),?,-6%,5%,-26%
COc1ccc2[nH]c3c(c2c1)CCN(C(=O)c1cccc(Cl)c1)C3c1ccc(F)cc1 (stereo not given),?,-11%,6%,?
Cc1ccc(CCNC(=O)C2CC(c3cc(C(F)(F)F)cc(C(F)(F)F)c3)=NO2)cc1 (stereo not given),?,1%,1%,?
CC(C)C[C@H]1COc2cc(N3CCC[C@H]3CO)ccc2S(=O)(=O)N1,-18%,-4%,.,-25%
Cn1c(=O)c2c(nc(CN3CCN(c4ccccc4F)CC3)n2CCCc2ccccc2)n(C)c1=O,21µM*,0%,.,16µM*
CCOC(=O)C1Oc2ccccc2C(c2ccc(C)cc2)=C1C(=O)OC (stereo not given),?,0%,-6%[56.1 µM],?
O=C(Nc1c(Cl)cccc1Cl)C1CCN(C(=O)c2cccs2)CC1,-28%,.,5%,-12%
CSc1nc2nccc(/C=C\c3ccccc3)n2n1,23µM*,-6%,5%,?
CC(C)COc1ccc(C(=O)N2CCCCC2CCN2CCCCC2)cc1 (stereo not given),?,-2%,7%,?
CCOC(=O)C1CCN(C(=O)CCNS(=O)(=O)c2ccc3c(c2)CCN3C(=O)CC)CC1,1%,2%,4%,-3%
CCn1c(-c2csc3c2CCCC3)n[nH]c1=S,23µM*,1%,-4%,29µM*
COc1ccc(OC)c(C2C3=C(CCCC3=O)Nc3nnnn32)c1 (stereo not given),-15%,-9%,0%,-10%
COC(=O)C1(Cc2cc(-c3ccc(Cl)cc3)no2)CCN(C(=O)OC(C)(C)C)CC1,18µM*,-2%,.,?
COc1cccc(/C=C/C(=O)Nc2ccc(N3CCOCC3)cc2)c1OC,?,.,2%,8%
CCCCc1c(O)n(-c2ccccc2)[nH]c1=O,.,.,0%,.
C#CCN(Cc1nc(N2CCOCC2)c2ccc(Cl)cc2n1)Cc1ccco1,?,.,.,26%[9.04 µM]
O=C(Nc1ccc(N2CCCC2)c(Cl)c1)c1ccc([N+](=O)[O-])o1,18µM*,.,8%,8.2µM*
CC(C)(C)n1nnnc1C(c1cccc(C(F)(F)F)c1)N1CCC(O)CC1 (stereo not given),-16%,2%,3%,-6%
NC(=O)CC(NC(=O)c1ccc(Br)cc1)c1ccc(N2CCC(Br)CC2)c([N+](=O)[O-])c1 (stereo not given),12µM*,-4%,0%,18µM*
Cc1ccc(C(Sc2ccccc2)C(Cn2cncn2)C(=O)c2ccccc2)cc1 (stereo not given),23µM*,1%,8%,?
Cc1c(C(=O)OCC(=O)NCCN2C(=O)CSC2=O)oc2c1ccc1ccccc12,-25%,32µM*,5%,15%
COc1cccc(CNC(=O)CSc2nnc3c(n2)[nH]c2ccc(C)cc23)c1,-4%,.,3%,-18%
O=C(Nc1nc2cc3c(cc2s1)OCCO3)c1ccco1,16µM*,0%,3%,12µM*
O=C(Nc1ccc(OCc2ccccc2)cc1)Nc1nnc([C@H]2C[C@H](O)[C@@H](CO)O2)s1,?,-3%,.,?
SMILES,DT40 TDP1 no CPT,ClpP mod,TDP1 block,DT40 TDP1 CPT
Cc1ccccc1NC(=O)CSC(N)=O,?,-2%,7%,-26%
CC(C)c1ccc2oc(=O)cc(CN3CCCCC3)c2c1,23µM*,.,.,29µM*
COc1ccc(Cl)cc1-n1c(N)c(C(N)=O)sc1=S,21µM*,2%,-5%,16µM*
CN1CCC(CN2c3ccccc3Sc3ccccc32)C1 (stereo not given),12µM*,.,.,19µM*
CCc1ccc(-n2nc(C)c3c(C)cc(=O)n(CC(=O)Nc4ccc(C(C)=O)cc4)c32)cc1,9.2µM*,?,8%,?
CCN1CCCC1CNC(=O)c1cnn(-c2nccc(-c3ccccc3F)n2)c1C (stereo not given),-19%,.,.,-2%
COC(=O)C1=C(C)NC(C)=C(C(=O)OC)C1c1ccc(OC(=O)c2ccco2)cc1,-14%,18µM*,3%,20%
COc1cc2c(cc1NC(=O)c1cc(-c3cccnc3)nc3ccc(C)cc13)oc1ccccc12,?,20µM*,3%,11µM*
COc1cc(NC(=O)c2ccc(Cl)cc2)c(OC)cc1Cl,?,19%,2%,?
COc1ccc(C(=O)O/N=C2\C(=O)N(C)c3ccccc32)cc1,5.8µM*,-1%,.,7.3µM*
CCOC(=O)c1c(C)n(CC(O)c2ccccc2)c2ccc(O)cc12 (stereo not given),18µM*,-4%,3%,?
COc1ccc(/C(N)=N/OC(=O)c2ccc(OC)c([N+](=O)[O-])c2)cc1OC,12µM*,.,3%,?
Cc1ccc(CN2C[C@H](Sc3ccccn3)C[C@H]2C(=O)Nc2ccc3sc(C)nc3c2)c(C)c1,-16%,.,.,20%[9.04 µM]
CCc1ccccc1NC(=O)Nc1cccn(Cc2ccccc2F)c1=O,?,4%,9%,?
N#Cc1sc(C(N)=O)c(-c2ccccc2)c1-c1ccccc1,-27%,.,0%,-28%
COCCn1c(C)cc(O)c(C(c2ccccc2OC)N2CCN(c3ccccc3)CC2)c1=O (stereo not given),-5%,-1%,-3%,-17%
COc1ccccc1-c1c(C(F)(F)F)oc2c(CN3CCCCC3C)c(O)ccc2c1=O (stereo not given),-30%,-1%,-1%[12.3 µM],?
CC(=O)Nc1ccc(NC(=O)c2ccc(Cl)c(S(=O)(=O)N3CCc4ccccc43)c2)cc1,4.6µM*,-10%,.,?
COc1cccc(Nc2sc(C(=O)c3ccc4c(c3)OCO4)c(N)c2S(=O)(=O)c2ccccc2)c1,.,-25%,7%,.
CCOC(=O)C1=Nc2ccccc2C1=[N+]=[N-],7.3µM*,-12%,0%,4.6µM*
O=C(N/N=C/c1sc2ccccc2c1O)c1ccccc1,0.65µM*,-1%,5%,0.92µM*
CO[C@H]1CC[C@@]2(C)[C@@H](CC[C@@H]3[C@@H]2CC[C@@]2(C)[C@H]3C[C@H](C(=O)N[C@@H](CCCN=C(N)N)C(=O)NCC(=O)N[C@@H](CC(=O)O)C(N)=O)O[C@]23CCCO3)C1,-6%,0%,-1%[56.1 µM],-13%
CCN(CC)c1ccc(C(=O)NCc2ccc3c(c2)CCN3C(=O)c2ccc(F)cc2)cc1,4.6µM*,2%,3%,5.8µM*
CCCNC(=O)C[C@H]1CC[C@@H]2[C@H](COC[C@@H](O)CN2C(=O)c2ccccn2)O1,16%,0%,.,1%
CC(=O)Nc1cccc(C(=O)OCC(=O)N2CCC(c3ccccc3)=N2)c1,-23%,.,.,-10%

# Screening results from PubChem BioAssay.
